Experimental findings from PMC4336329 (PLoS ONE, 2015) are described below.

About 14,000 (4.5%) of roughly 310,000 compounds showed an effect of 50% or more. The effect is printed as a negative number. Many of the other results were omitted from the sample, so strong results are more common in it than they were.
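Further: peak tail current of the secondary pulse compared with the same well before compound.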

For the assay, the target named is human ether-à-go-go-related gene (hERG) potassium channel (human, UniProt Q12809). In words: primary screen, population patch clamp on CHO cells stably expressing hERG; higher = less effect of the substance.
Chain of human ether-à-go-go-related gene (hERG) potassium channel (Q12809 whole entry, looked up): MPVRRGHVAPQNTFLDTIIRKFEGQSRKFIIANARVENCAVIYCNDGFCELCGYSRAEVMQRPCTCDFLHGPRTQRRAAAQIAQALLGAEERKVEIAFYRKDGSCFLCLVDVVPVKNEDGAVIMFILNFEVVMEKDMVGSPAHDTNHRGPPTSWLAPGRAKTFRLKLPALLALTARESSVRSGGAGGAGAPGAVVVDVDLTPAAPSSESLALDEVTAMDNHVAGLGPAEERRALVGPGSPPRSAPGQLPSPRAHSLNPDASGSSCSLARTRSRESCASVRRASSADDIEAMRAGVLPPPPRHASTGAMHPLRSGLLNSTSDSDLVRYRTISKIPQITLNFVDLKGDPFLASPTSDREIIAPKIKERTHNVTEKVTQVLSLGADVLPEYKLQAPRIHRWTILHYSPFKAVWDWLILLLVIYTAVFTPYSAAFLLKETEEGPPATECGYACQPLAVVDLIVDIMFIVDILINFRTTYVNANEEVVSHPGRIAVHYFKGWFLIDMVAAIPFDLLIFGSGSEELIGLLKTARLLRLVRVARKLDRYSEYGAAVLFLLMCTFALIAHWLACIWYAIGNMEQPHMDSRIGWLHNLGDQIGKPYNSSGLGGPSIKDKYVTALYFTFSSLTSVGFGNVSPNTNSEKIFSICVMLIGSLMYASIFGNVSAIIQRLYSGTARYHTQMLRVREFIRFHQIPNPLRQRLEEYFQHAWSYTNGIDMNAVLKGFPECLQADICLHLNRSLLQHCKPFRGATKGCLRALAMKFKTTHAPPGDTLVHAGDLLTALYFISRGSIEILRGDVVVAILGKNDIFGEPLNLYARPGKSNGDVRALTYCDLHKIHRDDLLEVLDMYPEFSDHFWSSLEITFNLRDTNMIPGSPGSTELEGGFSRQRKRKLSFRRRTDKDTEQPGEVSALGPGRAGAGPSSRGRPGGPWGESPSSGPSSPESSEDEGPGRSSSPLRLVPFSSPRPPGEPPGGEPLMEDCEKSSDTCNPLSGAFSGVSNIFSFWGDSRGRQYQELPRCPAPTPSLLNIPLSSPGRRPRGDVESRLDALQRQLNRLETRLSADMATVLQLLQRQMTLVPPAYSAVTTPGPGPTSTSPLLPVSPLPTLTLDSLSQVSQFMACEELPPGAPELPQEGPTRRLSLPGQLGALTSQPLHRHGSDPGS
Take `COc1ccccc1C(=O)C1CCCN(C(=O)C2CCCC2)C1` (centres unmarked): the “hERG current change (%, negative = inhibition) at 10uM” value is -6.06%.
Then `Cc1ccc(C2CC(=O)NC(SCCC(C)C)=C2C#N)cc1` (centres unmarked), with -10.6%.
Then `Cc1csc(=O)n1CC(=O)OC(C)C(=O)Nc1ccc(F)c(F)c1F` (centres unmarked), with -4.29%; and `CCOc1ccc(C(=O)CC(=O)C(=O)NCCc2ccc(OC)c(OC)c2)cc1`, with -10%; and `COc1ccc(C2c3c(ccc4ccccc34)Oc3ncn4nc(Cc5ccccc5)nc4c32)cc1OC` (centres unmarked), with -7.49%.
In the case of `Cc1cc(C(F)(F)F)c(C#N)c(SCC(=O)NC2CC2)n1` it was -4.11%; in that of `COc1ccc(Cl)cc1NC(=O)CSc1nnc(COc2ccccc2)n1C`, -57.3%.
`CC1CCN(CCOc2cc(Cl)ccc2Cl)CC1`: the “hERG current change (%, negative = inhibition) at 10uM” value was -33.8%.
Then `O=C(NC(=S)N1CCN(Cc2ccccc2)CC1)c1ccccc1`, with 6.47%.
In the case of `CC(=O)OCCCCCCCCCCC[N+]1(C)CCCCC1.[I-]` it was -7.49%.
For `CCN1C(=O)S/C(=C/c2ccc(Oc3ccc([N+](=O)[O-])cn3)c(OC)c2)C1=O`, the “hERG current change (%, negative = inhibition) at 10uM” value is on record as 9.24%.
With `CCOc1ccc(C(=O)NC2CC3CCCC(C2)N3Cc2ccccc2)cc1` (centres unmarked), the “hERG current change (%, negative = inhibition) at 10uM” value was -57.5%.
As for `Cc1cccc(Cl)c1NC(=O)N1CCCN(c2nc3ccc(Cl)cc3s2)CC1`, the “hERG current change (%, negative = inhibition) at 10uM” value is on record as -20.6%.
In the case of `Cc1noc(C)c1S(=O)(=O)N1CCCC(C(=O)Nc2nccs2)C1` (centres unmarked) it was -13.6%; in that of `Cl.c1cncc(CNc2ncnc3sc4c(c23)CCC4)c1`, -56.2%; in that of `Cn1c2c(c(=O)n(C)c1=O)C(NC(=O)c1ccco1)(C(F)(F)F)C(=O)N2` (centres unmarked), 16.3%.
As for `CC(NC(=O)c1cc([N+](=O)[O-])cc([N+](=O)[O-])c1)C1CC2CCC1C2` (centres unmarked), the “hERG current change (%, negative = inhibition) at 10uM” value is given as -7.55%.
Consider `Clc1cccc(OCCN2CCOCC2)c1.O=C(O)C(=O)O`, for which the “hERG current change (%, negative = inhibition) at 10uM” value worked out at -2.27%.
Take `C=CCNCCCOc1ccc(Cl)cc1C(C)(C)C.O=C(O)C(=O)O`: the “hERG current change (%, negative = inhibition) at 10uM” value is -60.8%.
As for `O=C(O)c1cc2c(cc1NC(=O)c1c(F)cccc1Cl)OCCCO2`, the “hERG current change (%, negative = inhibition) at 10uM” value is reported as 5.08%.
Then `Cc1ccc(NC(=O)C2CSC3(C)CCC(=O)N23)cc1S(=O)(=O)N1CCOCC1` (centres unmarked), with 2.81%; and `Cn1c(=NC(=O)COc2ccccc2)sc2ccccc21`, with -8.07%.
Then `O=C(c1ccc(Cl)cc1)C1CCN(C(=O)c2ccc(F)cc2)CC1`, with -34.7%.
